Where “and” joins values, the source holds several entries; their conditions need not be identical. Identical values can stand only once. Screen size: about 67,000 compounds; about 40 (0.06%) showed an effect of 50% or more. The sample holds strong results, similar compounds and a random draw of the others, so the mix is not that of the screen.

For this experiment, the target named is T1, Coenzyme A biosynthesis bifunctional protein CoaBC (Mycobacterium tuberculosis (strain ATCC 25618 / H37Rv)) (UniProt P9WNZ1).
T1 sequence (whole entry): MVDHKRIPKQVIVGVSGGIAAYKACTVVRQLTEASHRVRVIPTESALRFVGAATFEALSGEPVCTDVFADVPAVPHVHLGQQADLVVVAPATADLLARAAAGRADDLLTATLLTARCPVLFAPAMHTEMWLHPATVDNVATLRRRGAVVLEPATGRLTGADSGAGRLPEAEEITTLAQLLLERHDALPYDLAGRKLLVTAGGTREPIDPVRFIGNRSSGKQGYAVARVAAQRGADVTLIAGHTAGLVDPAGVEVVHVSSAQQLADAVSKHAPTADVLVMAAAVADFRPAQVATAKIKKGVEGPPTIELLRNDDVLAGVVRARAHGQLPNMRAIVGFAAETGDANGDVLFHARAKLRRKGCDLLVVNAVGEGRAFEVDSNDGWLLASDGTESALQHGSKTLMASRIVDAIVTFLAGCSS
Kind of experiment: Biomol Green assay for MtCoaBC inhibitor, OD650 read. The format is functional. Further details: scale not given: in the data most compounds retested in dose-response had high values. The settings on record: 30 µM.
For `Cc1noc(C)c1CN1C[C@@H]2COC[C@H](C(=O)N3CCCCO3)[C@@H]2C1`, the Percent Effect was 0.259%.

As for `CC(C)N1[C@H](Cn2cncn2)C[C@@H]2CN(Cc3nccn3C)CC[C@@H]21`, the Percent Effect was determined as 4.19%.

Take `c1cc(COC[C@@]23CCC[C@@H]2CN(C2CCOCC2)C3)ccn1`: the Percent Effect is 6.42%.

Take `CCOCC1CN(C(=O)N2CCCC2)Cc2cnn(C)c21` (centres undefined): the Percent Effect was -2.1%.

As to `CC(NC(=O)CN1CCCC1=O)c1ccc(Cl)s1` (centres undefined), the Percent Effect was found to be -0.806%.

Turning to `CC(C)OC(=O)N1C[C@H]2CC[C@@H]1CN(Cc1cccnc1)C2`, the Percent Effect is 5.14%.

As for `COCC(=O)NC(CC(C)C)c1nc2cccnc2n1C` (centres undefined), the Percent Effect was -0.123%.

For the molecule `Cc1ccc(NC2(C(=O)N3CCn4cncc4C3)CCCCC2)cc1C`, the Percent Effect was 4.82%.

For the molecule `O=C1CO[C@@H]2CNC[C@H]2N1CC1CC1`, the Percent Effect is 0%.

For `O=C1COC2(CCN(Cc3ccoc3)CC2)CN1CCn1cccn1`, the Percent Effect came to -3.75%.

For `CNC(=O)N1CC[C@@H]2CN(Cc3ccccc3)S(=O)(=O)[C@@H]2CC1`, the Percent Effect is 1.48%.

As for `CN(C)CCN1CCO[C@H]2CN(C(=O)c3ccsc3)C[C@H]21`, the Percent Effect is 0.976%.

With `Cc1ccc(CN2CCC3(CC2)CC3CN(C)Cc2cccnc2)o1` (centres undefined), the Percent Effect was determined as -31.5%.

Regarding `Cc1ccc(CN2CC[C@H]3OCC[C@@H](C(=O)NC4CC4)[C@@H]3C2)o1`, the Percent Effect stood at 3.34%.

Take `O=C(C1CC1)N1CCN2C[C@H](c3ccccc3)[C@@H](CO)[C@H]2C1`: the Percent Effect was found to be -2.91%.

`CCC1(CNC(=O)NC(c2nnc3n2CCC3)C(C)C)CCC1` (centres undefined): the Percent Effect is -3.55%.

`Cc1cnc(N2C[C@H]3CCN(CC4CC4)C[C@@H]3C2)nc1`: the Percent Effect was -28.5%.

`CCS(=O)(=O)N1CC[C@H]2CO[C@H](CN(C)C)[C@H]2C1`: the Percent Effect was determined as -0.203%.

As for `c1csc(CN2CCO[C@H]3[C@H](OCCN4CCCC4)CC[C@@H]32)n1`, the Percent Effect was determined as 5.46%.

Turning to `COCCN1C(=O)CC[C@@H]2[C@H]1CCN2C(=O)N(C)C`, the Percent Effect came out at 12.9%.

In the case of `CN(C)C(=O)CN1C[C@@H]2CC[C@H](C1)N(C/C=C/c1ccc(F)cc1)C2`, the Percent Effect amounted to -5.7%.

For the molecule `Cc1cccc(CN2C[C@H]3CCC[C@@]3(COCc3csc(C)n3)C2)n1`, the Percent Effect is 3.06%.

With `CCCc1cc(C(=O)N2C[C@H]3CC=C(C)C[C@H]3C2)ccn1`, the Percent Effect came out at 2.3%.

On to `Fc1cccc(O[C@@H]2C[C@H]3CN(Cc4ccccn4)CCN3C2)c1`, for which the Percent Effect is 0.483%.

For `Cc1ccc2[nH]c(CO[C@H]3CN(C(=O)C4CC4)C[C@H]3F)nc2c1`, the Percent Effect is 5.96%.

As for `CN1CCCCC1c1cncc(N2CCC(O)CC2)n1` (centres undefined), the Percent Effect stood at -0.526%.

Regarding `O=C(c1ccncc1)N1C[C@@H](OCc2cccnc2)[C@H]2OCCC[C@H]21`, the Percent Effect turned out to be 4.2%.

With `CN1C(Cn2cccn2)C[C@@H]2CN(Cc3ccccn3)CC[C@@H]21` (some centres undefined), the Percent Effect was -8.3%.

For `COCc1nc2cc(NCc3cc[nH]n3)ccc2o1`, the Percent Effect is 10.3%.

For `O=C(NC1CCN(C2CC2)C1)c1cn(-c2ccc(F)cc2)nn1` (centres undefined), the Percent Effect is -3.95%.

For the molecule `CNC(=O)[C@H]1C[C@@H]2CN(Cc3cccnc3OC)C[C@@H]2N1C(C)C`, the Percent Effect was determined as 1.06%.

`COc1cnc(N2CCN(C)CC2)nc1-c1ccnn1C`: the Percent Effect came out at 5.52%.

Turning to `O=C(N1CCCO1)[C@@]12CCO[C@@H]1CCN(Cc1ccsc1)C2`, the Percent Effect is -8.02%.

Take `CC(C)N(Cc1ccc(Cl)c(Cl)c1)C(=O)Cn1cncn1`: the Percent Effect was 5.66%.

For the molecule `O=C(C1CCOCC1)N1CCN2C(=O)N(Cc3ccc(F)cc3)C[C@H]2C1`, the Percent Effect is 12%.

Consider `CN1CCC(C)(CNC(=O)c2ccc(SCc3cccnc3)cc2)CC1`, for which the Percent Effect came out at -1.65%.

As for `CCC1=N[C@@]2(CC[C@@H]3CN(S(=O)(=O)CC)C[C@@H]32)C(=O)N1CC(C)C`, the Percent Effect is 2.92%.

For `CCS(=O)(=O)N1C[C@H]2CN(Cc3cccc(F)c3)C(=O)[C@H]2C1`, the Percent Effect is -7.25%.

For the molecule `CN(C)c1ncc(C(=O)N2C[C@H]3C[C@H](Oc4ccccc4)C[C@H]3C2)cn1`, the Percent Effect is 12.4%.

Regarding `COCCN1CC[C@@H]2CN(Cc3cccnc3OC)C[C@@H]2C1`, the Percent Effect is -0.364%.

Consider `COc1ccc(CCC2CCCN(CC(=O)O)C2)cc1` (centres undefined), for which the Percent Effect amounted to 0.988%.

Regarding `CCc1nc2n(n1)CC(NCc1cc(OC)c3c(c1)OCO3)CC2` (centres undefined), the Percent Effect was -7.88%.

Take `c1cnn([C@@H]2CN(Cc3nccs3)[C@@H]3CCCO[C@@H]32)c1`: the Percent Effect is 2.08%.

Turning to `CC(C)N(Cc1ccc(Cl)c(Cl)c1)C(=O)CCn1cncn1`, the Percent Effect is 5.9%.

Regarding `CN(C)c1ncc2c(n1)CN(C1CC(C)(C)NC(C)(C)C1)C2=O`, the Percent Effect turned out to be 0.231%.

Turning to `COc1ccc(CN2CCCC2)cc1Oc1ccc2c(c1)CC(CN)O2` (centres undefined), the Percent Effect stood at 4.1%.

`CN(Cc1ccco1)[C@@H]1CN(Cc2ccsc2)C[C@@H]2CCCO[C@@H]21`: the Percent Effect was found to be 5.46%.

In the case of `Cc1csc(CN2CC[C@H]3C[C@H](c4nc(C)no4)O[C@@H]3C2)n1`, the Percent Effect worked out at -2.84%.

`O=C(COCCOc1ccccc1)NC1CCN(C(=O)C2CC2)CC1`: the Percent Effect is -27.3%.

For `O=S(=O)(CCCn1cncn1)Cc1ccc(F)cc1Cl`, the Percent Effect is 96.3% and 94.5%.

Regarding `O=C(NCCc1cccs1)[C@H]1CO[C@H]2CCN(C3CCC3)C[C@H]2C1`, the Percent Effect was 6.17%.

Regarding `Cc1noc(C)c1C(=O)N1CC[C@H]2C[C@@H](c3ccncn3)O[C@@H]2C1`, the Percent Effect stood at -0.386%.

For `CC(C)(C)OC(=O)NCC(=O)NCc1ccc(Cl)s1`, the Percent Effect is 7.73%.

On to `c1ccc(CN2C[C@@H]3COC[C@]3(COCC3CCOCC3)C2)nc1`, for which the Percent Effect is 9.51%.

The values above are taken from ChEMBL document CHEMBL3988442, “University of Dundee, Small-Polar-MMV Screening Library” (2021).
